# Assay outcomes from PubChem.
# Rows were chosen to be rich in hits. Some 1.2% of all compounds tested hit in one or more screens of this group.
# KCNH2 3.1 block – qHTS for Inhibitors of KCHN2 3.1: Mutant qHTS. activity change, % (tested at about 1.8 µM). Potassium voltage-gated channel subfamily H member 2, brain isoform KCNH2 3.1 (human). U2OS KCNH2 3.1, thallium flux FluxOr; hits give low values. hit rate 0.95% among 340,000;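 active = maximum activity change below -70%; inconclusive = maximum activity change from -70% to -50%; inactive = maximum activity change above -50%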;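 also: thallium influx rate constant from kinetic fluorescence after stimulation buffer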
#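 Thallium flux read-out: FluxOr dye with Red40 quencher in HBSS/HEPES, 45 min at RT. Rate constants from kinetic reads were normalized to positive and negative DMSO controls. Cells: U2OS virally expressing the 3.1 isoform.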
# hERG WT inh – qHTS for Inhibitors of KCHN2 3.1: Wildtype qHTS; Voltage-gated inwardly rectifying potassium channel KCNH2 (Homo sapiens), Q12809; U2OS, BacMam KCNH2, thallium flux FluxOr; hits give low values; activity change, % at 1.84 µM; hit rate 0.37% among 340,000; AID 720551, 2013;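 active = maximum activity change below -70%; inconclusive = maximum activity change between -70% and -50%; inactive = maximum activity change above -50%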
# Target sequence (Q12809 whole entry, looked up): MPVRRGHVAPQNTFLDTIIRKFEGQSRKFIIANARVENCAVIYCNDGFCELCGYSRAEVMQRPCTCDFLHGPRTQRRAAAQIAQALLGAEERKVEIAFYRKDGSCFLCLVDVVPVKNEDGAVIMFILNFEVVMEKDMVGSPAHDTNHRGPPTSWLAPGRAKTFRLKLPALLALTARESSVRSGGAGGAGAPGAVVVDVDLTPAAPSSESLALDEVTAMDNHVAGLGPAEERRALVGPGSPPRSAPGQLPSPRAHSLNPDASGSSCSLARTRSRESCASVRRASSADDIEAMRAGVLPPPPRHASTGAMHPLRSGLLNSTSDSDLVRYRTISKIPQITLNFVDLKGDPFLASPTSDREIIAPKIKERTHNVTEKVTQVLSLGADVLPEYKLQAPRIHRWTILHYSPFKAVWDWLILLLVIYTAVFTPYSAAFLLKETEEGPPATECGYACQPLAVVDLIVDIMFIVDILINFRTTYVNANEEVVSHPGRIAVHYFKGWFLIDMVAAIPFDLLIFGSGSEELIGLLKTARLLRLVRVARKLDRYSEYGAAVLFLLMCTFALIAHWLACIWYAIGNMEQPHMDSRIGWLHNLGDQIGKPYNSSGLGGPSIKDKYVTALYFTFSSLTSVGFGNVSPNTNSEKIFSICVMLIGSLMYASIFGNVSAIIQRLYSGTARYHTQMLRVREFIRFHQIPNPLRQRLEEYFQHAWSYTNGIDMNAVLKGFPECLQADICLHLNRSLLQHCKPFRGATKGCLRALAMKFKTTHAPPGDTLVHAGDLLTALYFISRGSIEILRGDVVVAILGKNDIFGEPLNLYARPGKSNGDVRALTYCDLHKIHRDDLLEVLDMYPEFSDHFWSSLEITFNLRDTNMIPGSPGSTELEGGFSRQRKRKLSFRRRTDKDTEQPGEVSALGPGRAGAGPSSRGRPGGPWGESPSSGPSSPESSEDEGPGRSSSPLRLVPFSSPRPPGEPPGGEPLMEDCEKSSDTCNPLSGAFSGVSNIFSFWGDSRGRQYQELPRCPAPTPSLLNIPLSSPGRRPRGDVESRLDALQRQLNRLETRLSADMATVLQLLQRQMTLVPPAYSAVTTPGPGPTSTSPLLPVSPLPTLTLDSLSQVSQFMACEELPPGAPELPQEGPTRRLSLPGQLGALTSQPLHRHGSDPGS
#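 U2OS cells transduced with wild-type KCNH2 virus are loaded with FluxOr dye for 45 min, and thallium flux is measured in kinetic reads before and after stimulation buffer. Rate constants are normalized to DMSO controls.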
# KinaseGlo FLuc – Counterscreen for Luciferase (Kinase-Glo TM) Inhibition. Luciferin 4-monooxygenase (Photuris pensylvanica), Q27757. AID 1379, 2008. hit rate 0.28% among 200,000. Kinase-Glo luciferase, ATP luminescence, 8 min. Potency, µM (doses to about 38.3 µM), usual class: inhibitors; active = well fitted inhibition curve with a large enough effect; inconclusive = small, poorly fitted or top-dose-only effect; also: nearly all actives have a fitted effect of over 60% in size
#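 Compound is pinned into ATP-containing buffer (10 uM ATP, imidazole pH 7.2, 7 mM MgCl2). Kinase-Glo luciferase reagent is then added. Light output is recorded following an 8-min room-temperature incubation.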
# A number is an active result; i = inactive; ? = inconclusive; nt = no result given; [ ] = another dose, or the depositor's remark.
SMILES,KCNH2 3.1 block,hERG WT inh,KinaseGlo FLuc
COc1ccc(N2CCN(C(=O)c3ccc4c(c3)CCN4S(C)(=O)=O)CC2)cc1,i,i,nt
Cc1ccc2sc(N(CCCN(C)C)C(=O)c3ccc(S(=O)(=O)N(C)Cc4ccccc4)cc3)nc2c1C,i,i,nt
Cc1ccc(NS(=O)(=O)c2cc(C(=O)N3CCc4ccccc4C3)ccc2Cl)cc1,i,-261,i
O=C(COc1ncnc2ccccc12)Nc1cc([N+](=O)[O-])ccc1Cl,i,i,i
CCOc1ccc(N=Cc2c(C)[nH]n(-c3nc4ccccc4[nH]3)c2=O)cc1,i,i,8.9µM
CC(=O)N(C)c1ccc(OCC(O)Cn2c(C)nc3ccccc32)cc1 (configuration not stated),i,i,i
S=C(S)O[C@@H]1C[C@@H]2C[C@H]1[C@@H]1CCC[C@H]21,nt,nt,i
Cc1nc(NC(=O)CSc2nnc(C3CC3)n2C)sc1C,i,-253.6,nt
COCCn1c(C)cc(C(=O)CSc2nnc(C)s2)c1C,i,i,10µM
CCN(CC)C1=CC2=CC(=C(C#N)C#N)CCC2CC1 (configuration not stated),-97,i,i
COc1ccc(-c2nc(CN3CCN(Cc4cccc(F)c4)CC3)c(C)o2)cc1,i,i,nt
O=C(O)Cc1sc(=O)[nH]c1O,i,i,nt
O=C(c1ccc(Cl)cc1)N1CCN(CCc2ccccn2)CC1,i,i,nt
CC(C)CNS(=O)(=O)c1ccc(CCC(=O)N2CCN(Cc3ccccc3)CC2)cc1,i,i,i
O=[N+]([O-])c1ccc(N2CCN(Cc3cccc([N+](=O)[O-])c3)CC2)cc1,?,i,nt
O=C(NN=C1CCCC1)c1ccc(O)cc1,i,i,nt
CC(C)N1CCN(Cc2cccn2-c2ccccn2)CC1CCO (configuration not stated),i,i,nt
Cc1ccc(NC(=O)CN(C)C(=O)COc2cccc3ccc(C)nc23)cc1,i,i,nt
Cc1ccc(CSc2nnnn2C)cc1,-98,i,i
Cn1c(/C=C/c2ccccc2)nc2ccccc21,i,i,7.1µM
CCc1c(C)nc(SCC(=O)N2CCN(c3ccccc3)CC2)[nH]c1=O,nt,-79,i
COc1ccc(NC(=O)Nc2ccc3c(c2)C(=O)N([C@H](C)CO)C[C@H](C)[C@@H](CN(C)C(=O)NC(C)C)O3)cc1,i,i,nt
O=C(c1cc(Sc2ccc(Cl)cc2)nc2ccccc12)N1CCN(c2ccccn2)CC1,-78,i,i
N[C@H](Cc1ccc(O)c(O)c1)C(=O)O,nt,nt,i
O=C(NCc1ccc(F)cc1)c1cc(-c2ccccn2)nc2ccc(S(=O)(=O)N3CCOCC3)cc12,i,i,nt
SMILES,KCNH2 3.1 block,hERG WT inh,KinaseGlo FLuc
CCn1c(N2CCN(Cc3ccc([N+](=O)[O-])cc3)CC2)nc2ccccc21,-94.1,-86.8,nt
O=C(Oc1ccc(N(Cc2cccs2)C2=NS(=O)(=O)c3ccccc32)cc1)c1ccc(Cl)cc1,-99,?,i
C=CCN(C(=O)c1csnn1)C(C(=O)NCc1ccccc1)c1c(F)cccc1Cl (configuration not stated),i,i,nt
C=CCn1c(SCC(=O)Nc2ccc(OC)cc2)nnc1-c1cnccn1,i,i,nt
COc1cccc(C(=O)C2CCCN(Cc3ccc(OC)c(Cn4cncn4)c3)C2)c1 (configuration not stated),i,i,nt
CC(C)N1CC(C(=O)Nc2ccc(Cl)cc2Cl)CC1=O (configuration not stated),i,i,nt
COc1ccc(NC(=O)C(=O)NCCN2CCN(C(=O)c3ccc(C(C)(C)C)cc3)CC2)cc1,i,i,nt
Cc1cccc(OCC(=O)N(Cc2ccco2)C2CCS(=O)(=O)C2)c1 (configuration not stated),i,i,nt
Nc1c(C(=O)Nc2ccccc2)sc2nc(N3CCOCC3)c3c(c12)CCCC3,i,i,nt
Cc1nnc(N2CCCC(C(=O)Nc3cc(F)ccc3F)C2)c2nn(-c3ccccc3)c(C)c12 (configuration not stated),i,i,nt
Cc1cccc([C@@H]2[C@@H]3C(=O)N(Cc4ccccc4)C(=O)[C@@H]3[C@]3(Cc4ccccc4)C(=O)N(c4cccc(Cl)c4)C(=O)N23)c1,i,i,nt
CC1(C)CC(=O)C=C(C(=O)N2CCCC(C(=O)c3cccc(Cl)c3)C2)O1 (configuration not stated),i,i,i
CC(OC(=O)CCC(=O)c1cccs1)C(=O)NC1CCCCC1C (configuration not stated),i,i,nt
Cc1ccc(Cn2nc(C)c(C(=O)NCC(c3ccc(F)cc3)N3CCOCC3)c2Cl)cc1 (configuration not stated),i,i,nt
CCOc1ccc(CN2CCCC(CNC(=O)c3ccc(F)cc3)C2)cc1CO (configuration not stated),-100.8,nt,i
O=C(CN1CCN(Cc2ccc3c(c2)OCO3)CC1)Nc1ccc(F)cc1,-84,i,i
CCC(C)C(NC(=O)c1ccc(Cl)cc1)C(=O)Nc1cccnc1 (configuration not stated),i,i,i
Cc1cccc(NC(=O)Cn2nnc(-c3ccc(CN4CCCC4)cc3)n2)c1C,i,i,i
Nc1c(C(=O)NCc2ccccc2)sc2nc(N3CCOCC3)c3c(c12)CCCC3,-72,i,i
O=C(CSc1nc2ccccc2c(=O)n1-c1ccccc1F)Nc1ccc2c(c1)CCC2,i,i,i
COc1ccc(-c2ccnc3nc(-n4cccc4)nn23)cc1,i,i,i
O=c1[nH]c(=O)n(Cc2ccccc2)c2nc(-c3ccc(Oc4ccc(F)cc4)c([N+](=O)[O-])c3)n(CCO)c12,-86,i,i
C[C@@H]1CN([C@H](C)CO)C(=O)CCCn2cc(nn2)CO[C@H]1CN(C)C(=O)Cc1ccccc1,i,i,nt
Brc1ccc2ncnc(Nc3ccc(N4CCOCC4)cc3)c2c1,-104.5,i,i
CCOC(=O)c1c(NC(=O)CNCCO)sc(C)c1C,i,i,nt
SMILES,KCNH2 3.1 block,hERG WT inh,KinaseGlo FLuc
Cc1cccc(NC(=O)NNC(=O)c2cc3occc3[nH]2)c1C,-449,i,nt
O=C(NN=C1CCCCCCC1)c1ccc2ccccc2n1,i,i,i
Cc1ccccc1NCC(=O)N/N=C/c1ccc([N+](=O)[O-])cc1,-111.8,i,i
COc1ccc(N2CCN(CCC(O)c3ccc4ccccc4c3)CC2)cc1 (configuration not stated),-103,?,nt
Cc1ccc2nc(N3CCN(CCO)CC3)nc(-c3ccccc3)c2c1,i,i,nt
CN(C(=O)C1CCC(=O)N(C2CC2)C1)C1CCCCC1 (configuration not stated),i,i,nt
COc1ccc2c(=O)c(-c3ccc(C)cc3)c(-c3ccccc3)oc2c1,i,i,nt
CC(C)=CCN1CCN(Cc2cccn2-c2nccs2)CC1CCO (configuration not stated),i,i,i
CCCCCCC(=O)NN1CCN(C)CC1,i,-256.9,i
CN(C)c1ccc(N=Nc2ccccc2C(=O)OCC(=O)N2CCCC2)cc1,-83,i,i
O=C(N/N=C/c1c(Cl)cccc1Cl)c1ccc(F)cc1,i,i,i
O=C(c1ccc(S(=O)(=O)N2CCCC2)cc1)N(c1ccccc1)C1C=CS(=O)(=O)C1 (configuration not stated),i,i,nt
CCOC(=O)C(=O)Nc1cc(C)on1,i,i,13µM
CCOC(=O)CN1C(=O)N[C@@H](c2ccccc2)[C@H](C(=O)OC)[C@H]1C,nt,nt,i[7.66 µM]
